# Records with an inconclusive call do not appear. Entries that show only a call come without a potency. A number with no mark means an inactive call. Activity calls are given as the source filed them. Unless noted, the call rests on the fitted dose curve.
# How the values were obtained:
# [1] = qHTS for Inhibitors of the Functional Ribonucleoprotein Complex (vRNP) of Lassa (LASV) Arenavirus: LASV Primary Screen - GLuc reporter signal (AID 1347082; calls by dose curve; tested in HEK293 reporter line; further: series mostly up to about 57 µM; nearly all actives have a fitted effect of over 60% in size)
# [2] = qHTS for Inhibitors of the Functional Ribonucleoprotein Complex (vRNP) of Lassa (LASV) Arenavirus: Viability assay - alamar blue signal for LASV Primary Screen (AID 1347083; calls by dose curve; tested in HEK293 reporter line; further: nearly all actives have a fitted effect of over 80% in size; further: potency means the concentration at half of the fitted maximal effect; on activity change, negative = reduced viability: series mostly up to about 57 µM)
# [3] = qHTS for Inhibitors of the Functional Ribonucleoprotein Complex (vRNP) of Lymphocytic Choriomeningitis Arenaviruses (LCMV): Viability assay - alamar blue signal for LCMV Primary Screen (AID 1347085; calls by dose curve; tested in HEK293 reporter line; further: series mostly up to about 57 µM; nearly all actives have a fitted effect of over 80% in size)
# [4] = target: Nucleoprotein (Lymphocytic choriomeningitis virus (strain Armstrong)) (UniProt P09992); assay: qHTS for Inhibitors of the Functional Ribonucleoprotein Complex (vRNP) of Lymphocytic Choriomeningitis Arenaviruses (LCMV): LCMV Primary Screen - GLuc reporter signal (AID 1347086); further: series mostly up to about 57 µM; nearly all actives have a fitted effect of over 70% in size
# Nucleoprotein (Lymphocytic choriomeningitis virus (strain Armstrong)), sequence (P09992 whole entry, looked up): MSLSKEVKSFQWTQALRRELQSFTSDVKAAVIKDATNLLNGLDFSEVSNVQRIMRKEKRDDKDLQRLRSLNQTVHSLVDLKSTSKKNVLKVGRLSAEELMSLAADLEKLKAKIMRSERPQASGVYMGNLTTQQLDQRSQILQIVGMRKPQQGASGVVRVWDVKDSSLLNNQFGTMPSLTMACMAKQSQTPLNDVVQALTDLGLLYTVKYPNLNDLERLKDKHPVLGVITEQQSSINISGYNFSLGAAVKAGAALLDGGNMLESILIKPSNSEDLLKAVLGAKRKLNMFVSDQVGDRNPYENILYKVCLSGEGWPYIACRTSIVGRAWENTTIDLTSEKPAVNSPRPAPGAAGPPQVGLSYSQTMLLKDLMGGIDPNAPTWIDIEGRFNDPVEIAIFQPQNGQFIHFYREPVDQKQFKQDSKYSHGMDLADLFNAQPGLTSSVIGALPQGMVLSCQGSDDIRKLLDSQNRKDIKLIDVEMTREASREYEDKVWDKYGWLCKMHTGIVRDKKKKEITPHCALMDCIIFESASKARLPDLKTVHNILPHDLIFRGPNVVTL
SMILES,Potency [1],Potency [2],Potency [3],Potency [4],"activity change, negative = inhibition [1]","activity change, negative = reduced viability [2]","activity change, negative = lower viability [3]","activity change, negative = inhibition [4]"
CCCCCCOc1ccccc1C(N)=O,inactive,inactive,inactive,inactive,,,,
CC(=O)O[C@]1(C(C)=O)CC[C@H]2[C@@H]3C[C@H](C)C4=CC(=O)CC[C@]4(C)[C@H]3CC[C@@]21C,inactive,inactive,inactive,inactive,,,,
Oc1ccc(Cl)c2cccnc12,inactive,inactive,inactive,inactive,,,,
CC(=O)CC(c1ccc([N+](=O)[O-])cc1)c1c(O)c2ccccc2oc1=O (stereo not given),inactive,inactive,inactive,inactive,,,,
COCCOC(=O)C1=C(C)NC(C)=C(C(=O)OC(C)C)C1c1cccc([N+](=O)[O-])c1 (stereo not given),inactive,inactive,inactive,inactive,,,,
Cn1nnc2c(C(N)=O)ncn2c1=O,inactive,inactive,inactive,inactive,,,,
O=c1[nH]c(=O)n([C@H]2C[C@H](O)[C@@H](CO)O2)cc1I,inactive,inactive,inactive,inactive,,,,
O=C(OOC(=O)c1ccccc1)c1ccccc1,inactive,inactive,inactive,inactive,,,,
CC[C@H](C)[C@H](N)C(=O)O,inactive,inactive,inactive,inactive,,,,
Cc1c(C(=O)NCCO)[n+](=O)c2ccccc2n1[O-],inactive,inactive,inactive,inactive,,,,
C/C=C1\[C@H]2C=C(C)C[C@]1(N)c1ccc(=O)[nH]c1C2,inactive,inactive,inactive,inactive,,,,
O=C(CCCl)NCCc1ccccc1,inactive,inactive,inactive,inactive,,,,
CC(C)OP(=O)(CP(=O)(OC(C)C)OC(C)C)OC(C)C,inactive,inactive,inactive,inactive,,,,
CCCCOC(=O)c1ccc(O)cc1,inactive,inactive,inactive,inactive,,,,
CC(=O)NCCCCCC(=O)O,inactive,inactive,inactive,inactive,,,,
Cc1ccccc1N1CCN(CCc2nnc3n2CCCC3)CC1,inactive,inactive,inactive,inactive,,,,
CCCCCCCC(=O)OCC(COC(=O)CCCCCCC)OC(=O)CCCCCCC,inactive,inactive,inactive,inactive,,,,
CN(CC1(C)CCCO1)S(=O)(=O)c1ccc(Cl)c(S(N)(=O)=O)c1 (stereo not given),inactive,inactive,inactive,inactive,,,,
NC(=O)c1ncn([C@@H]2O[C@H](CO)[C@@H](O)[C@H]2O)c1O,inactive,inactive,inactive,inactive,,,,
COc1ccccc1OCC1CNC(=O)O1 (stereo not given),inactive,inactive,inactive,inactive,,,,
NC(N)=NS(=O)(=O)c1ccc(N)cc1,inactive,inactive,inactive,inactive,,,,
NC(=O)c1ccc([N+](=O)[O-])cc1Cl,inactive,inactive,inactive,inactive,,,,
CN(c1nccc(=O)[nH]1)C1CCN(c2nc3ccccc3n2Cc2ccc(F)cc2)CC1,inactive,30.6 µM (active),inactive,inactive,,,,
CCCCCC[C@@H](CCC)C(=O)O,inactive,inactive,inactive,inactive,,,,
Nc1ccc(/C=C/c2ccc(N)cc2S(=O)(=O)O)c(S(=O)(=O)O)c1,,,,,-2.51% [at 0.757 µM],3.69% [at 0.757 µM],0.0811% [at 0.757 µM],15.6% [at 0.757 µM]
CC(C)(C(=O)c1cccnc1)c1cccnc1,inactive,inactive,inactive,inactive,,,,
NCCc1ccn[nH]1,inactive,inactive,inactive,inactive,,,,

SMILES,Potency [1],Potency [2],Potency [3],Potency [4],"activity change, negative = inhibition [1]","activity change, negative = reduced viability [2]","activity change, negative = lower viability [3]","activity change, negative = inhibition [4]"
CN=C(NC#N)NCCSCc1nc[nH]c1C,inactive,inactive,inactive,inactive,,,,
N=C(N)N1CCc2ccccc2C1,,,,,-8.85% [at 5.82 µM],-0.684% [at 5.82 µM],-9.02% [at 5.82 µM],-2.35% [at 5.82 µM]
NCC(=O)CCC(=O)O,inactive,inactive,inactive,inactive,,,,
COCCc1ccccn1,inactive,inactive,inactive,inactive,,,,
CCOC(=O)c1ccc(OCCN2C[C@H](O)[C@@H](O)[C@H](O)[C@H]2CO)cc1,inactive,inactive,inactive,inactive,,,,
COc1cc2c3cc1Oc1cc(ccc1O)C[C@@H]1c4c(cc(OC)c(O)c4Oc4ccc(cc4)C[C@@H]3N(C)CC2)CC[N+]1(C)C,inactive,inactive,inactive,inactive,,,,
Cc1c(NC(C)C)c(=O)n(-c2ccccc2)n1C,inactive,inactive,inactive,inactive,,,,
C[C@H](NC(CCc1ccccc1)C(=O)O)C(=O)N1CCC[C@H]1C(=O)O (stereo not given in full),inactive,inactive,inactive,inactive,,,,
Cc1ccc(O)c2ncccc12,inactive,inactive,inactive,inactive,,,,
CC(=O)OCC(=O)[C@H]1CC[C@H]2[C@@H]3CCC4=CC(=O)CC[C@]4(C)[C@H]3CC[C@]12C,inactive,inactive,inactive,inactive,,,,
CN1CC(=O)NC1=N,inactive,inactive,inactive,inactive,,,,
CCc1cc(S(=O)(=O)O)c2cc(C(C)C)cccc1-2,inactive,inactive,inactive,inactive,,,,
CCC(C(=O)NC(=O)NC(C)=O)c1ccccc1 (stereo not given),inactive,inactive,inactive,inactive,,,,
CC(CSC(=O)c1ccccc1)C(=O)N1C[C@@H](Sc2ccccc2)C[C@H]1C(=O)O (stereo not given in full),inactive,inactive,inactive,inactive,,,,
CO[C@@H]1[C@@H](OC(N)=O)[C@@H](O)[C@H](Oc2ccc3c(O)c(NC(=O)c4ccc(O)c(CC=C(C)C)c4)c(=O)oc3c2C)OC1(C)C,inactive,inactive,inactive,inactive,,,,
COc1nccnc1NS(=O)(=O)c1ccc(N)cc1,inactive,inactive,inactive,inactive,,,,
O=C(O)c1ccccc1Nc1cccc(C(F)(F)F)c1,inactive,inactive,inactive,inactive,,,,
Cc1ccc(C(=O)C(=O)O)cc1C,inactive,inactive,inactive,inactive,,,,
CC(C)Cc1ccc(CC(=O)O)cc1,inactive,inactive,inactive,inactive,,,,
OCc1ccc(Cl)cc1Cl,inactive,inactive,inactive,inactive,,,,
CC(C)C(=O)c1c(C(C)C)nn2ccccc12,inactive,inactive,inactive,inactive,,,,
O=C(O)c1ccccc1OP(=O)(O)O,inactive,inactive,inactive,inactive,,,,
NC(=O)COCCN1CCN(C(c2ccccc2)c2ccc(Cl)cc2)CC1 (stereo not given),inactive,inactive,inactive,inactive,,,,
CCCCOCCOC(=O)c1cccnc1,inactive,inactive,inactive,inactive,,,,
O=S(=O)(O)CCS,inactive,inactive,inactive,inactive,,,,
COc1cc(C(=O)N2CCCCCCC2)cc(OC)c1OC,inactive,inactive,inactive,inactive,,,,
Nc1ccc(S(=O)(=O)c2ccc(N)cc2)cc1,inactive,inactive,inactive,inactive,,,,

SMILES,Potency [1],Potency [2],Potency [3],Potency [4],"activity change, negative = inhibition [1]","activity change, negative = reduced viability [2]","activity change, negative = lower viability [3]","activity change, negative = inhibition [4]"
O=S(=O)(O)c1ccc(O)cc1,inactive,inactive,inactive,inactive,,,,
c1ccc2c(c1)CCCC2C1=NCCN1 (stereo not given),inactive,inactive,inactive,inactive,,,,
O=C1CC[C@@H](C(=O)O)N1,inactive,inactive,inactive,inactive,,,,
O=C1NCC2(CCN(CCc3ccccc3)CC2)O1,inactive,inactive,inactive,inactive,,,,
CCO/C([O-])=N/c1c[n+](N2CCOCC2)no1,inactive,inactive,inactive,inactive,,,,
O=C(O)c1ccccc1S,inactive,inactive,inactive,inactive,,,,
COc1cc(C(=O)NC2CCCNC2)cc(OC)c1OC (stereo not given),inactive,inactive,inactive,inactive,,,,
COc1ccc(NS(=O)(=O)c2ccc(N)cc2)nn1,inactive,inactive,inactive,inactive,,,,
COc1ccc2c(c1)c(CC(=O)OC/C=C(\C)CC/C=C(\C)CCC=C(C)C)c(C)n2C(=O)c1ccc(Cl)cc1,inactive,inactive,inactive,inactive,,,,
COc1cc(-c2ccc(=O)[nH]n2)ccc1OC(F)F,inactive,inactive,inactive,inactive,,,,
Cc1cccc(C)c1NC(=O)CN(CC(=O)O)CC(=O)O,inactive,inactive,inactive,inactive,,,,
N#CSCC(=O)O,inactive,inactive,inactive,inactive,,,,
CCN(CC)CCNC(=O)c1ccc(N)cc1,inactive,inactive,inactive,inactive,,,,
CC(C(=O)O)c1cccc(Oc2ccccc2)c1 (stereo not given),inactive,inactive,inactive,inactive,,,,
O=C1O[C@H](CO)[C@@H](O)[C@H](O)[C@H]1O,inactive,inactive,inactive,inactive,,,,
CC(C)C(=O)Nc1cccc(C(F)(F)F)c1,inactive,inactive,inactive,inactive,,,,
O=C(CS(=O)Cc1ccco1)NC/C=C\COc1cc(CN2CCCCC2)ccn1 (stereo not given),inactive,inactive,inactive,inactive,,,,
NNC(=O)c1ccncc1,inactive,inactive,inactive,inactive,,,,
Cc1cc2nc3c(=O)[nH]c(=O)nc-3n(C[C@H](O)[C@H](O)[C@H](O)CO)c2cc1C,inactive,inactive,inactive,inactive,,,,
CCOC(N)=O,inactive,inactive,inactive,inactive,,,,
Cc1c(C(=O)O)c(O)cc2c1C(=O)c1c(O)c([C@@H]3O[C@H](CO)[C@@H](O)[C@H](O)[C@H]3O)c(O)c(O)c1C2=O,inactive,inactive,inactive,inactive,,,,
Cc1cc(O)cc(C)c1Cl,inactive,inactive,inactive,inactive,,,,
NC(CS)C(=O)O (stereo not given),inactive,inactive,inactive,inactive,,,,
O=C(O)c1ccccc1C(=O)Nc1ccc(S(=O)(=O)Nc2nccs2)cc1,inactive,inactive,inactive,inactive,,,,
O=C(NC(Cc1cc(=O)[nH]c2ccccc12)C(=O)O)c1ccc(Cl)cc1 (stereo not given),inactive,inactive,inactive,inactive,,,,
O=C(O)C(S)C(S)C(=O)O (stereo not given),inactive,inactive,inactive,inactive,,,,

# Reference: PubChem BioAssay (NCATS)
